High-throughput results (PubChem BioAssay)
G9a block – blocks human histone lysine methyltransferase G9a; Q96KQ7; G9a H3K9 monomethylation, AlphaScreen, 2 h; Potency, µM (titrated, usually from 102 µM), most hits filed as inhibitors; actives 8.8% (n = 350,000); also: nearly all actives have a fitted effect of over 75% in size
Target sequence (Q96KQ7 913-1193 limits assumed): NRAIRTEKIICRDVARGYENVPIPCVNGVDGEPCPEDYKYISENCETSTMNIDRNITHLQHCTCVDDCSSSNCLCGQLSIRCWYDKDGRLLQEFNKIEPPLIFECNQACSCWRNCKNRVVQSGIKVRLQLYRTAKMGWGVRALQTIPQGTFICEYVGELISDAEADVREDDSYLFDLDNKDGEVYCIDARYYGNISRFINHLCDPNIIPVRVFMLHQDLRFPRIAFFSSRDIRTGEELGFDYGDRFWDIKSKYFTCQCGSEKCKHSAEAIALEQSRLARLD
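G9a (20 nM) was preincubated 15 min with compound, then reacted 2 h at room temperature with 500 nM biotin-H3K9 peptide and 20 µM SAM. Monomethyl-H3K9 detected by AlphaScreen using anti-H3K9me1 antibody.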
JMJD2A Tudor – JMJD2A Tudor domain (human) inhibition. O75164. AlphaScreen JMJD2A-Tudor / H3K4me3 peptide binding. Potency, µM (doses to about 114 µM), hits mostly inhibitors. actives 4.4% (n = 390,000). AID 504339; also: nearly all actives have a fitted effect of over 50% in size
HP1b chromo inh – inhibitors of HP1-beta chromodomain binding to methylated histone tails; P83916; AID 540317; AlphaScreen HP1-beta / biotin-H3K9me3 peptide binding; actives 0.56% (n = 390,000); Potency, µM (top dose mostly 114 µM), hits mostly inhibitors; also: nearly all actives have a fitted effect of over 70% in size
Target sequence (P83916 whole entry, looked up): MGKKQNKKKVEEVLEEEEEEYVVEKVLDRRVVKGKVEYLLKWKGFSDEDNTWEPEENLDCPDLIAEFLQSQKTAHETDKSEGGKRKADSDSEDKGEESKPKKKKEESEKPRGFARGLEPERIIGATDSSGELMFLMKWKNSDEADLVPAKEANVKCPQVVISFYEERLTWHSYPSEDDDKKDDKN
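HP1-beta protein (50 nM final) preincubated 30 min at room temperature with biotinylated H3(1-18)K9me3 peptide (50 nM) in PBS pH 7.4, 0.01% Tween-20, then compound added for 30 min. AlphaScreen streptavidin donor/nickel chelate acceptor beads (10 ug/mL final), 30 min dark, luminescence read.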
BAZ2B block – blocks human BAZ2B; AID 504333; actives 4.4% (n = 360,000); Potency, µM (doses to about 114 µM), most hits filed as inhibitors; AlphaScreen BAZ2B-H3K14Ac peptide displacement; Q9UIF8; also: nearly all actives have a fitted effect of over 60% in size
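Protein-peptide AlphaScreen: BAZ2B 50 nM, b-H3K14Ac 50 nM, 1x PBS pH 7.4 + 0.01% Tween-20. Preincubation 30 min RT; cpd 30 min RT (top 110 uM); beads 20 min RT, light-protected.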
GLS inh – glutaminase GLS (human) inhibition. Potency, µM (highest dose often 45.5 µM), most hits filed as inhibitors. actives 0.21% (n = 410,000). O94925. GLS enzymatic activity, qHTS titration
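Coupled fluorescence readout: glutamate oxidase/HRP/Amplex Red detect glutamate formed by hKGA from L-glutamine (1 mM solution added). Buffer 45 mM KH2PO4 pH 8.2, 0.02% Tween-20; reads at t0 and 30 min RT.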
A number is an active result; ! = not active in a repeat; [ ] = remark or other dose. Compounds with a hit are over-represented: about 10% of the library has one in this group of screens. Calls follow the shape of the dose curve; as a rule, active = well fitted curve in the direction sought with a large enough effect; inconclusive = small, poorly fitted or top-dose-only effect, or another doubt; inactive = no such curve, though single readings can be large; an effect the other way counts as inactive or inconclusive.

COCCOc1nc2c(c(=O)n(C)c(=O)n2C)n1CCc1ccccc1 was read as G9a block inactive, JMJD2A Tudor inactive, HP1b chromo inh inactive, BAZ2B block inconclusive and GLS inh inactive.
C#CCOCCOCCOCCNc1nc(N2CCN(C(=O)Cn3cc(CCCN=C(N)N)nn3)CC2)nc(N2CCN(C(=O)[C@H](C(C)C)n3cc(CCO)nn3)CC2)n1 was read as G9a block 50.1µM, JMJD2A Tudor inactive, HP1b chromo inh inactive, BAZ2B block inactive and GLS inh inactive.
For C[C@H]1CN([C@@H](C)CO)C(=O)c2cccc(NC(=O)Nc3ccc(C(F)(F)F)cc3)c2O[C@@H]1CN(C)Cc1ccc(Cl)c(Cl)c1 the results were JMJD2A Tudor inactive, HP1b chromo inh inactive and GLS inh inactive.
For COC(=O)[C@H](C)NC(=O)Nc1ccc(OC)c(OC)c1 the results were G9a block inactive, JMJD2A Tudor inactive, HP1b chromo inh inactive, BAZ2B block inactive and GLS inh inactive.
Screening CC1=NN(C(C#N)c2ccccc2)C(c2ccccc2)C1 (centres undefined) returned JMJD2A Tudor inactive, HP1b chromo inh inactive, BAZ2B block inactive and GLS inh inactive.
CC(C)NC(=O)NC(=O)CN1c2cccc3cccc(c23)S1(=O)=O was read as G9a block 31.6µM, JMJD2A Tudor inactive, HP1b chromo inh inactive, BAZ2B block inactive and GLS inh inactive.
`Cc1ccc(N(CC(=O)NC2CCCC2)C(=O)CCC(=O)Nc2nccs2)cc1C` gave G9a block inactive, JMJD2A Tudor inactive, HP1b chromo inh inactive, BAZ2B block inactive and GLS inh inactive.
CC1(c2ccccc2)NC(=O)N(CC(=O)Nc2ccc([N+](=O)[O-])cc2)C1=O (centres undefined) was read as G9a block inactive, JMJD2A Tudor inactive, HP1b chromo inh inactive, BAZ2B block inactive and GLS inh inactive.
FCCCOc1ccc(-c2nccc(-c3ccccn3)n2)cc1 was read as G9a block inactive, JMJD2A Tudor inactive, HP1b chromo inh inactive, BAZ2B block inactive and GLS inh inactive.
For CCCc1nc(SCC(=O)NCc2ccco2)c2c(=O)n(C)c(=O)n(C)c2n1 the results were G9a block 45µM, JMJD2A Tudor inactive, HP1b chromo inh inactive, BAZ2B block inactive and GLS inh inactive.
`COc1ccc(C(=O)Nc2nc(-c3ccccn3)cs2)cc1S(=O)(=O)N1CCOCC1` gave JMJD2A Tudor 25µM, HP1b chromo inh inactive and GLS inh inactive.
Screening COc1ccc(N(CC(=O)Nc2cccc(C(C)=O)c2)S(=O)(=O)c2ccccc2)c(OC)c1 returned G9a block 3.2µM, JMJD2A Tudor inactive, HP1b chromo inh inactive, BAZ2B block inconclusive and GLS inh inactive.
For CCOc1ccccc1NC(=O)c1cc(S(=O)(=O)N2CCOCC2)ccc1C the results were G9a block inactive[0.501 µM], JMJD2A Tudor inactive, HP1b chromo inh inactive, BAZ2B block inactive and GLS inh inactive.
Screening O=C1[C@H]2[C@@H](c3ccc(F)cc3)N3C(=O)N(c4cccc(Cl)c4)C(=O)[C@@]3(Cc3ccccc3)[C@H]2C(=O)N1C1CCCCC1 returned G9a block inactive[2.33 µM], JMJD2A Tudor inactive, HP1b chromo inh inactive, BAZ2B block inactive and GLS inh inactive.
Cc1cc(=O)oc2cc(OC(=O)c3ccccc3)ccc12 was read as G9a block inconclusive, JMJD2A Tudor inactive, HP1b chromo inh inactive, BAZ2B block inactive and GLS inh inactive.
`O=C1C2C3C=CC(C3)C2C(=O)N1c1ccncc1` (centres undefined) gave G9a block inactive[12.7 µM], JMJD2A Tudor inactive, HP1b chromo inh inactive, BAZ2B block inactive and GLS inh inactive.
Screening Cc1cc(NS(=O)(=O)c2ccc(NC(=O)/C=C/c3c(F)cccc3Cl)cc2)nc(C)n1 returned G9a block inconclusive, JMJD2A Tudor inactive, HP1b chromo inh inactive, BAZ2B block inactive and GLS inh inactive.
Screening N#CCCSc1ccccc1NC(=O)c1ccc(S(=O)(=O)N2CCCC2)cc1 returned G9a block 10µM and BAZ2B block inactive.
CC(C)c1ccc(NC2CCCN(C(=O)c3cccnc3)C2)cc1 (centres undefined) was read as G9a block 79µM, JMJD2A Tudor inactive, HP1b chromo inh inactive, BAZ2B block inactive and GLS inh inactive.
For COc1ccccc1C(=O)NN1C(=O)/C(=C/c2cccn2C)SC1=S the results were BAZ2B block 8.9µM.
For O=C(Nc1ccccn1)c1ccc([N+](=O)[O-])o1 the results were G9a block inactive, JMJD2A Tudor inactive, HP1b chromo inh inactive, BAZ2B block inactive and GLS inh inactive.
`O=C(COC(=O)c1ccc2ncsc2c1)NC(=O)NCc1ccccc1` gave G9a block inactive, JMJD2A Tudor inactive, HP1b chromo inh inactive, BAZ2B block inactive and GLS inh inconclusive.
`COc1cccc2c1C(=O)c1c(O)c3c(c(O)c1C2=O)CC(O)(C(=O)CO)CC3OC1CC(N(C)C)C(O)C(C)O1` (centres undefined) gave JMJD2A Tudor inconclusive, HP1b chromo inh inconclusive and GLS inh inactive.
`COc1ccc(N2CCN(CCCNC(=O)c3ccc(CS(=O)(=O)c4ccc(Cl)cc4)o3)CC2)cc1` gave G9a block 50µM, JMJD2A Tudor inactive, HP1b chromo inh inactive, BAZ2B block 28µM and GLS inh inactive.
For CCCCCC(=O)c1ccc(O)cc1O the results were G9a block inactive, JMJD2A Tudor inactive, HP1b chromo inh inactive, BAZ2B block inactive and GLS inh inactive.
CCN1C(=NCCCCO)N[C@@H](c2cccc(C(F)(F)F)c2)C(C(=O)OC)=C1C was read as G9a block inactive[12.7 µM], JMJD2A Tudor inconclusive, HP1b chromo inh inactive, BAZ2B block inconclusive and GLS inh inactive.
Screening CN(C)C(=O)CSc1nnc(-c2ccco2)n1-c1ccccc1 returned JMJD2A Tudor inactive, HP1b chromo inh inactive and GLS inh inactive.
CCC1=NN(C(=O)c2ccc(Br)cc2)C(O)(c2ccccc2)C1 (centres undefined) was read as G9a block inactive, JMJD2A Tudor inactive, HP1b chromo inh inactive, BAZ2B block 50µM and GLS inh inactive.
For Cc1[nH]n(-c2ccccc2)c(=O)c1/C=N/Nc1nncc(-c2ccccc2)n1 the results were G9a block 20µM, JMJD2A Tudor 3.5µM, HP1b chromo inh inactive, BAZ2B block 4.5µM and GLS inh inconclusive.
COc1ccc2ccccc2c1/C=N/Nc1ccc(Cl)c(C(=O)O)c1 was read as G9a block 45µM, JMJD2A Tudor inactive, HP1b chromo inh inconclusive, BAZ2B block inconclusive and GLS inh inconclusive.
Screening ClN=C1C=CC=CC1=NCl returned GLS inh 10µM.
Screening Cc1ccc(NC(=O)CS(=O)(=O)c2cn(CC(=O)N3CCOCC3)c3ccccc23)cc1 returned G9a block inactive, JMJD2A Tudor inactive, HP1b chromo inh inactive and GLS inh inactive.
Screening CC1(C)NC(=O)N(CC(O)CN(Cc2ccccc2)Cc2ccccc2)C1=O (centres undefined) returned G9a block inconclusive, JMJD2A Tudor inactive, HP1b chromo inh inactive, BAZ2B block inactive and GLS inh inactive.
